{
  "source": "PubChem BioAssay (EPA / NIEHS)",
  "key": {"[1]": {"assay": "CCTE_Padilla_ZF_144hpf_TERATOSCORE: (Legacy) CCTE's 144 Hour Post-fertilization zebrafish Assay Teratoscore, Padilla Lab (AID 2283679; active means hit-call score of the fitted dose curve at least 0.9, where 1 is the maximum; inactive means score below 0.9;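 on AC50: zebrafish embryos with chorions exposed by immersion from 6-8 hpf to 5 dpf with daily renewal; teratogenicity score from eye scoring of death hatching and malformations at 144 hpf; higher score means more developmental defects relative to DMSO baseline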)", "summary_of_the_method": "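Larvae scored by eye at 144 hpf for death, hatching and malformations after a day in clean Hanks'. Before that, daily-renewed exposure at 80 uM (0.4% DMSO, 26C) from roughly 6-8 hpf through 5 dpf, 4 embryos per chemical.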"}, "[2]": {"read-out": "Cytochrome P450 3A4 (Homo sapiens) (UniProt P08684)", "assay": "CLD_CYP3A4_6hr: CellzDirect (CLD) Gene Expression Assay for xenobiotic metabolism (CYP3A4) at 6 hours (AID 2283680)", "summary_of_the_method": "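CYP3A4 mRNA induction, 6 h after dosing of cultured primary human hepatocytes from two donors, read by quantitative nuclease protection (qNPA, chemiluminescence). Vehicle 0.2% DMSO as baseline; morphology-based cytotoxicity annotated yes/no.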"}, "[3]": {"read-out": "HMG-CoA synthase (HMGCS2), HMGCS2 (gene 3158)", "assay": "CLD_HMGCS2_6hr: CellzDirect (CLD) Gene Expression Assay for HMG-CoA synthase (HMGCS2) at 6 hours (AID 2283682)", "summary_of_the_method": "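HMGCS2 transcript induction read by quantitative nuclease protection with chemiluminescence, 6 h after dosing of primary human hepatocytes. Baseline was 0.2% DMSO vehicle; phase-contrast morphology gave a yes/no cytotoxicity annotation.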"}, "[4]": {"read-out": "xenobiotic metabolism (CYP1A2), CYP1A2 (gene 1544)", "assay": "CLD_CYP1A2_24hr: CellzDirect (CLD) Gene Expression Assay for xenobiotic metabolism (CYP1A2) at 24 hours (AID 2283683)", "summary_of_the_method": "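CYP1A2 mRNA induction measured by quantitative nuclease protection (chemiluminescent) in human primary hepatocytes 24 h after multi-concentration chemical dosing with daily fresh solutions. DMSO (0.2%) baseline; positive-direction fitting; morphology-based cytotoxicity noted.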"}, "[5]": {"read-out": "ABC Transporter (ABCB1), ABCB1 (gene 5243)", "assay": "CLD_ABCB1_24hr: CellzDirect (CLD) Gene Expression Assay for ABC Transporter (ABCB1) at 24 hours (AID 2283684)", "summary_of_the_method": "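ABCB1 mRNA induction versus 0.2% DMSO vehicle was read by qNPA chemiluminescence at 24 h. Cultured human hepatocytes from two donor preparations received daily fresh dosing, and phase-contrast cytotoxicity calls were annotated alongside the data.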"}, "[6]": {"read-out": "Cytochrome P450 3A4 (Homo sapiens) (UniProt P08684)", "assay": "CLD_CYP3A4_24hr: CellzDirect (CLD) Gene Expression Assay for xenobiotic metabolism (CYP3A4) at 24 hours (AID 2283689)", "summary_of_the_method": "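CYP3A4 mRNA induction read by quantitative nuclease protection (chemiluminescence) 24 hr after dosing. Cultured human hepatocytes (two donor preparations) treated daily, vehicle 0.2% DMSO; phase-contrast morphology annotates cytotoxicity.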"}, "[7]": {"read-out": "Broad substrate specificity ATP-binding cassette transporter ABCG2 (Homo sapiens) (UniProt Q9UNQ0)", "assay": "CLD_ABCG2_24hr: CellzDirect (CLD) Gene Expression Assay for ABC Transporter (ABCG2) at 24 hours (AID 2283685)", "summary_of_the_method": "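ABCG2 mRNA induction, read as gain of chemiluminescent signal over 0.2% DMSO, was measured by quantitative nuclease protection at 24 h. Cultured human liver hepatocytes were given fresh dosing solutions of test chemicals at several concentrations each day.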"}, "[8]": {"read-out": "Cytochrome P450 2C19 (Homo sapiens) (UniProt P33261)", "assay": "CLD_CYP2C19_24hr: CellzDirect (CLD) Gene Expression Assay for xenobiotic metabolism (CYP2C19) at 24 hours (AID 2283687);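 further: activity means mRNA induction above DMSO vehicle baseline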", "summary_of_the_method": "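CYP2C19 mRNA was quantified by qNPA chemiluminescence after 24 h of daily dosing of cultured human primary hepatocytes from two donors; vehicle was 0.2% DMSO, and increases over DMSO baseline were fitted.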"}, "[9]": {"read-out": "Glyceraldehyde-3-phosphate dehydrogenase (Homo sapiens) (UniProt P04406)", "assay": "CLD_GAPDH_6hr: CellzDirect (CLD) Gene Expression Assay for Baseline Control (Glyceraldehyde 3-phosphate dehydrogenase) at 6 hours (AID 2283681);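 further: active means increased signal relative to DMSO vehicle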", "summary_of_the_method": "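GAPDH baseline-control readout from qNPA (S1 nuclease digestion, probe hybridization, chemiluminescence) in lysates of cultured human hepatocytes harvested 6 h post-dosing. Chemicals tested at multiple concentrations versus 0.2% DMSO vehicle; microscopy-based cytotoxicity flagged yes/no.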"}, "[10]": {"read-out": "Cytochrome P450 2B6 (Homo sapiens) (UniProt P20813)", "assay": "CLD_CYP2B6_24hr: CellzDirect (CLD) Gene Expression Assay for xenobiotic metabolism (CYP2B6) at 24 hours (AID 2283686)", "summary_of_the_method": "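qNPA chemiluminescent measurement of mRNA at 24 hours in human primary hepatocyte cultures from two donor preparations, with daily fresh dosing and 0.2% DMSO vehicle as baseline. Morphology-based cytotoxicity flagged yes/no.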"}},
  "note": "Records with an inconclusive call do not appear. The source made the active and inactive calls. How the source made its calls, unless noted: active means hit-call score of the fitted dose curve at least 0.9, where 1 is the maximum; inconclusive means response in the unintended direction; inactive means score below 0.9.",
  "data": [
    {"smiles": "CCOP(=S)(OCC)Oc1ccc([N+](=O)[O-])cc1", "values": [
      {"measurement": "AC50", "setting": "[1]", "value": "6.3 µM (active)"},
      {"measurement": "AC50", "setting": "[2]", "value": "2.2 µM (active)"},
      {"measurement": "outcome", "setting": "[3]", "value": "inactive"},
      {"measurement": "AC50", "setting": "[4]", "value": "4.89 µM (active)"},
      {"measurement": "outcome", "setting": "[5]", "value": "inactive"},
      {"measurement": "AC50", "setting": "[6]", "value": "5.25 µM (active)"}
    ]},
    {"smiles": "CCOP(=S)(OCC)SCCSCC", "values": [
      {"measurement": "outcome", "setting": "[2]", "value": "inactive"},
      {"measurement": "outcome", "setting": "[3]", "value": "inactive"},
      {"measurement": "AC50", "setting": "[4]", "value": "6.62 µM (active)"},
      {"measurement": "outcome", "setting": "[5]", "value": "inactive"},
      {"measurement": "outcome", "setting": "[7]", "value": "inactive"}
    ]},
    {"smiles": "C[N+]1(C)CCCCC1", "values": [
      {"measurement": "outcome", "setting": "[1]", "value": "inactive"},
      {"measurement": "outcome", "setting": "[5]", "value": "inactive"},
      {"measurement": "outcome", "setting": "[7]", "value": "inactive"}
    ]},
    {"smiles": "CNC(=O)Oc1cccc2c1OC(C)(C)O2", "values": [
      {"measurement": "AC50", "setting": "[1]", "value": "50.1 µM (active)"},
      {"measurement": "outcome", "setting": "[2]", "value": "inactive"},
      {"measurement": "outcome", "setting": "[3]", "value": "inactive"},
      {"measurement": "AC50", "setting": "[4]", "value": "20 µM (active)"},
      {"measurement": "outcome", "setting": "[5]", "value": "inactive"},
      {"measurement": "outcome", "setting": "[8]", "value": "inactive"},
      {"measurement": "AC50", "setting": "[6]", "value": "20 µM (active)"}
    ]},
    {"smiles": "CCCCOC(=O)c1ccccc1C(=O)O", "values": [
      {"measurement": "outcome", "setting": "[1]", "value": "inactive"},
      {"measurement": "outcome", "setting": "[9]", "value": "inactive"},
      {"measurement": "outcome", "setting": "[4]", "value": "inactive"},
      {"measurement": "outcome", "setting": "[5]", "value": "inactive"},
      {"measurement": "outcome", "setting": "[7]", "value": "inactive"}
    ]},
    {"smiles": "O=C(O)c1cc(Oc2ccc(C(F)(F)F)cc2Cl)ccc1[N+](=O)[O-]", "values": [
      {"measurement": "outcome", "setting": "[1]", "value": "inactive"},
      {"measurement": "AC50", "setting": "[3]", "value": "0.00569 µM (active)"},
      {"measurement": "outcome", "setting": "[4]", "value": "inactive"},
      {"measurement": "outcome", "setting": "[5]", "value": "inactive"}
    ]},
    {"smiles": "CCOP(=S)(OCC)Oc1cc(C)nc(C(C)C)n1", "values": [
      {"measurement": "AC50", "setting": "[1]", "value": "62.7 µM (active)"},
      {"measurement": "outcome", "setting": "[9]", "value": "inactive"},
      {"measurement": "outcome", "setting": "[3]", "value": "inactive"},
      {"measurement": "AC50", "setting": "[4]", "value": "7.6 µM (active)"},
      {"measurement": "outcome", "setting": "[5]", "value": "inactive"}
    ]},
    {"smiles": "Nc1c(Cl)cc([N+](=O)[O-])cc1Cl", "values": [
      {"measurement": "outcome", "setting": "[2]", "value": "inactive"},
      {"measurement": "outcome", "setting": "[9]", "value": "inactive"},
      {"measurement": "AC50", "setting": "[4]", "value": "20 µM (active)"},
      {"measurement": "outcome", "setting": "[7]", "value": "inactive"},
      {"measurement": "AC50", "setting": "[10]", "value": "33.7 µM (active)"}
    ]},
    {"smiles": "N#CSCSC#N", "values": [
      {"measurement": "AC50", "setting": "[1]", "value": "5.18 µM (active)"},
      {"measurement": "outcome", "setting": "[9]", "value": "inactive"},
      {"measurement": "outcome", "setting": "[3]", "value": "inactive"},
      {"measurement": "outcome", "setting": "[5]", "value": "inactive"},
      {"measurement": "outcome", "setting": "[7]", "value": "inactive"},
      {"measurement": "outcome", "setting": "[10]", "value": "inactive"}
    ]},
    {"smiles": "COP(=O)(OC)C(O)C(Cl)(Cl)Cl", "note": "(centres undefined)", "values": [
      {"measurement": "AC50", "setting": "[1]", "value": "168 µM (active)"},
      {"measurement": "outcome", "setting": "[9]", "value": "inactive"},
      {"measurement": "outcome", "setting": "[5]", "value": "inactive"},
      {"measurement": "outcome", "setting": "[7]", "value": "inactive"}
    ]},
    {"smiles": "CNc1cnn(-c2cccc(C(F)(F)F)c2)c(=O)c1Cl", "values": [
      {"measurement": "outcome", "setting": "[1]", "value": "inactive"},
      {"measurement": "AC50", "setting": "[4]", "value": "5.72 µM (active)"},
      {"measurement": "outcome", "setting": "[5]", "value": "inactive"},
      {"measurement": "AC50", "setting": "[6]", "value": "5.8 µM (active)"}
    ]},
    {"smiles": "CC(C)[C@H](C(=O)O[C@H](C#N)c1cccc(Oc2ccccc2)c1)c1ccc(Cl)cc1", "values": [
      {"measurement": "AC50", "setting": "[1]", "value": "0.166 µM (active)"},
      {"measurement": "outcome", "setting": "[2]", "value": "inactive"},
      {"measurement": "outcome", "setting": "[9]", "value": "inactive"},
      {"measurement": "outcome", "setting": "[4]", "value": "inactive"},
      {"measurement": "outcome", "setting": "[5]", "value": "inactive"},
      {"measurement": "outcome", "setting": "[6]", "value": "inactive"}
    ]},
    {"smiles": "CCC(CC)Nc1c([N+](=O)[O-])cc(C)c(C)c1[N+](=O)[O-]", "values": [
      {"measurement": "AC50", "setting": "[1]", "value": "24.2 µM (active)"},
      {"measurement": "outcome", "setting": "[9]", "value": "inactive"},
      {"measurement": "outcome", "setting": "[3]", "value": "inactive"},
      {"measurement": "AC50", "setting": "[4]", "value": "33.4 µM (active)"}
    ]},
    {"smiles": "C#CC(C)(C)NC(=O)c1cc(Cl)cc(Cl)c1", "values": [
      {"measurement": "outcome", "setting": "[1]", "value": "inactive"},
      {"measurement": "outcome", "setting": "[4]", "value": "inactive"},
      {"measurement": "outcome", "setting": "[5]", "value": "inactive"},
      {"measurement": "outcome", "setting": "[7]", "value": "inactive"},
      {"measurement": "outcome", "setting": "[10]", "value": "inactive"}
    ]},
    {"smiles": "CC(C)=CC1C(C(=O)OCN2C(=O)C3=C(CCCC3)C2=O)C1(C)C", "note": "(centres undefined)", "values": [
      {"measurement": "outcome", "setting": "[2]", "value": "inactive"},
      {"measurement": "outcome", "setting": "[9]", "value": "inactive"},
      {"measurement": "outcome", "setting": "[4]", "value": "inactive"},
      {"measurement": "outcome", "setting": "[7]", "value": "inactive"}
    ]},
    {"smiles": "COc1cccc(C(=O)NN(C(=O)c2cc(C)cc(C)c2)C(C)(C)C)c1C", "values": [
      {"measurement": "outcome", "setting": "[1]", "value": "inactive"},
      {"measurement": "outcome", "setting": "[3]", "value": "inactive"},
      {"measurement": "AC50", "setting": "[4]", "value": "32.6 µM (active)"},
      {"measurement": "outcome", "setting": "[5]", "value": "inactive"},
      {"measurement": "outcome", "setting": "[7]", "value": "inactive"},
      {"measurement": "AC50", "setting": "[6]", "value": "3.74 µM (active)"}
    ]}
  ]
}
